PubChem BioAssay
Inconclusive results are not listed. Active and inactive are the calls of the source. Cut-off read from the data, not from the text of the source, unless noted: active = percent of DMSO control GFP below about 86%; inactive = the rest, inconclusive results apart.

What was measured:
[1] = yeast TOR pathway RPL19A-GFP modulators, primary screen, cell-based, S. cerevisiae, multiplex flow cytometry (AID 1862);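 note: lower values mimic rapamycin by blocking the RPL19A rise seen in DMSO cells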; conditions: S. cerevisiae RPL19A-GFP strain, flow cytometry fluorescence, 3 h; at 10 µM; stronger effect = lower value
[2] = modulators of MEP2-GFP levels in yeast, primary screen, S. cerevisiae, multiplex flow cytometry (AID 1867;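 active = GFP response, as percent of the DMSO control, above the screen-wide mean plus 3 SD, about 139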;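 note: median GFP channel fluorescence of barcode-gated MEP2-GFP cells measured by flow cytometry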); conditions: S. cerevisiae MEP2-GFP strain, 3 h, at 10 µM, stronger effect = higher value, 100% means same as DMSO wells
[3] = modulators of CIT2-GFP expression in yeast, primary screen, S. cerevisiae, GFP fusion, multiplex flow cytometry (AID 1870;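 active = percent response above a set limit, the screen-wide mean plus 3 SD, cut at about 130% in these data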;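 note: barcoded CIT2-GFP strain pooled with four other GFP strains with rapamycin as positive control; median GFP fluorescence per well over plate mean of DMSO wells so 100% = DMSO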); conditions: 3 h, at 10 µM, stronger effect = higher value
[4] = modulators of LAP4-GFP expression in yeast, primary screen, S. cerevisiae, multiplex flow cytometry (AID 1873;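 active = GFP signal, as percent of the solvent control, above the screen mean plus 3 SD, about 149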); conditions: 3 h, at 10 µM, stronger effect = higher value
[5] = modulators of AGP1-GFP expression in yeast TOR pathway, primary screen, cell-based, multiplex flow cytometry, S. cerevisiae (AID 1887;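 active = GFP signal above the screen-wide mean plus 3 SD, that is over about 124.5% of the solvent control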;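 note: AGP1-GFP fusion strain of S. cerevisiae within a five-strain barcoded multiplex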); conditions: 3 h, at 10 µM, stronger effect = higher value
[6] = inhibitors of CD8+ T cell-vesicle binding, pilot screen, LFA-1/ICAM-1 modulator project, MLPCN validation set, flow cytometry (AID 2523;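 active = response below a set limit, under 55% cells CD8-positive and vesicle-bound, and CD8 cells' 90th-percentile brightness under 279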;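 for vesicle binding response: mean PE anti-B7-1 fluorescence of CD8+ cells relative to row control; 100% = QL9-loaded vesicles with DMSO vehicle in the same plate row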); conditions: 2C mouse CD8+ T cells, at 7 µM, stronger effect = lower value; double positive events: measured here: CD8+/vesicle+ event percentage
[7] = biological target: Integrin beta-1 (Homo sapiens) + Integrin alpha-4 (Homo sapiens) (UniProt P13612+P05556); test: inhibition of HUTS-21 binding to VLA-4, pilot screen, VLA-4 allosteric modulator project, U937 cells, HUTS-21 mAb, flow cytometry, validation set (AID 2674;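 active = inhibition above 50%, about 3 SD of the validation set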;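 note: antibody binding induced by the VLA-4 ligand LDV present at three times its Kd; 0% = LDV ligand with antibody and no compound and 100% = antibody without LDV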); conditions: HUTS-21 LIBS mAb binding, at 6.7 µM, stronger effect = higher value, binding induced by LDV ligand
Sequence of Integrin beta-1 (Homo sapiens) + Integrin alpha-4 (Homo sapiens) (P05556 whole entry, looked up): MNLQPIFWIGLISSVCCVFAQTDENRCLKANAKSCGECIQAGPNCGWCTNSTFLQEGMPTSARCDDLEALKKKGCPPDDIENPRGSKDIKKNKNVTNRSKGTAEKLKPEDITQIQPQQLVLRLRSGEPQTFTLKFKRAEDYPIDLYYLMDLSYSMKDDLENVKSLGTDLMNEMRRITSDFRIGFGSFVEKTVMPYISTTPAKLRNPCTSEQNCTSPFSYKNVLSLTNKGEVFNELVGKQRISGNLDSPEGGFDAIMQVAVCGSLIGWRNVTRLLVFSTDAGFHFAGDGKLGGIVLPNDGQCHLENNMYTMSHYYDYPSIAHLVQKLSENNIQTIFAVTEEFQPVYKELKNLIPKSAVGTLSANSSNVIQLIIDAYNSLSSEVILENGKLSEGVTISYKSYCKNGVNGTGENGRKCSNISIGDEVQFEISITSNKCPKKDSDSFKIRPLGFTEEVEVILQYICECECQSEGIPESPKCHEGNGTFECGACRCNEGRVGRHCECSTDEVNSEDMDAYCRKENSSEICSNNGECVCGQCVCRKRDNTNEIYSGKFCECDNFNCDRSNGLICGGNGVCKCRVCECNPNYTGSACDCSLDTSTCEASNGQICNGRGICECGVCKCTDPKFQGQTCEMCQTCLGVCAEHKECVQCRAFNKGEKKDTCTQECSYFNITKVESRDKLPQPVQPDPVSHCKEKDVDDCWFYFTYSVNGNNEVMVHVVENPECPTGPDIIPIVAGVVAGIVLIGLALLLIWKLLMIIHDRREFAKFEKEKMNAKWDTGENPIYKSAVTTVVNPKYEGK
Sequence of Integrin beta-1 (Homo sapiens) + Integrin alpha-4 (Homo sapiens) (P13612 whole entry, looked up): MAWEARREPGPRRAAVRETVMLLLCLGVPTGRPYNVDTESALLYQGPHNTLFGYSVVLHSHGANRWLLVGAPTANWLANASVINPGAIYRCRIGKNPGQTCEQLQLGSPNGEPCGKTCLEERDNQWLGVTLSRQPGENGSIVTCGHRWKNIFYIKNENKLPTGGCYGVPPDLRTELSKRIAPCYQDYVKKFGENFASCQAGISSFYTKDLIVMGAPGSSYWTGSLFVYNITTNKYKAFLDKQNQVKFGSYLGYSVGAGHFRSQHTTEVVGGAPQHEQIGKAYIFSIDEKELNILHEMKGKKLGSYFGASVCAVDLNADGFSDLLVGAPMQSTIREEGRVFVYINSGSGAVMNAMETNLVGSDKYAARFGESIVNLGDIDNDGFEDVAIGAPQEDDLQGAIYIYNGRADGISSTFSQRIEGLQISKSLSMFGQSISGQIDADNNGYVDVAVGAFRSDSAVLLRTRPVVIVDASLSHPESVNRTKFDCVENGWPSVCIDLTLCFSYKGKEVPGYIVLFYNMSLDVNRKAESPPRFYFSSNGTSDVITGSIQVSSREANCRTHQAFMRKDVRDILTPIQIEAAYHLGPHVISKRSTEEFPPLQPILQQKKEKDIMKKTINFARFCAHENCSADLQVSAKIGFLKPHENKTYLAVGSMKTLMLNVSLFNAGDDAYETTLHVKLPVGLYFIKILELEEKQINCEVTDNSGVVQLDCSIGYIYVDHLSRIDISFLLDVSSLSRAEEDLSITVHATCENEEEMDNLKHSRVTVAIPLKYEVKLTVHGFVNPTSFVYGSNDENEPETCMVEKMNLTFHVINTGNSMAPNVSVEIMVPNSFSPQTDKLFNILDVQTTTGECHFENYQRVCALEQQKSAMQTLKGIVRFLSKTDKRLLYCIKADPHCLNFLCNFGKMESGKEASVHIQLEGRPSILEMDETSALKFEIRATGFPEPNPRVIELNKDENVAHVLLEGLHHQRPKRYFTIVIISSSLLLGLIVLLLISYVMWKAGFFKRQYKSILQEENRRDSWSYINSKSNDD

[8] = superoxide lowering in aged yeast cells, pilot screen, validation compound set (AID 2706;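 active = superoxide response below 65% of plate, a cut near 3 SD across the whole screen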;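 note: yeast exposed to compound for one week at 30 degrees C before staining; 100% = mean of all compound wells on the same plate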); conditions: S. cerevisiae aging, superoxide DHE fluorescence; at 10 µM; stronger effect = lower value
[9] = biological target: Beta-adrenergic receptor kinase 1 (Homo sapiens) (UniProt P25098); test: GRK2 binders displacing RNA aptamer, biochemical, validation, human GRK2, bead flow cytometry (AID 488806;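 active = aptamer binding inhibition above 30%, about 3 SD of noise from non-fluorescent compounds; inactive = inhibition at or below 30%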); conditions: bead-bound GRK2, FAM-aptamer displacement, at 10 µM, stronger effect = higher value
Sequence of Beta-adrenergic receptor kinase 1 (Homo sapiens) (P25098 whole entry, looked up): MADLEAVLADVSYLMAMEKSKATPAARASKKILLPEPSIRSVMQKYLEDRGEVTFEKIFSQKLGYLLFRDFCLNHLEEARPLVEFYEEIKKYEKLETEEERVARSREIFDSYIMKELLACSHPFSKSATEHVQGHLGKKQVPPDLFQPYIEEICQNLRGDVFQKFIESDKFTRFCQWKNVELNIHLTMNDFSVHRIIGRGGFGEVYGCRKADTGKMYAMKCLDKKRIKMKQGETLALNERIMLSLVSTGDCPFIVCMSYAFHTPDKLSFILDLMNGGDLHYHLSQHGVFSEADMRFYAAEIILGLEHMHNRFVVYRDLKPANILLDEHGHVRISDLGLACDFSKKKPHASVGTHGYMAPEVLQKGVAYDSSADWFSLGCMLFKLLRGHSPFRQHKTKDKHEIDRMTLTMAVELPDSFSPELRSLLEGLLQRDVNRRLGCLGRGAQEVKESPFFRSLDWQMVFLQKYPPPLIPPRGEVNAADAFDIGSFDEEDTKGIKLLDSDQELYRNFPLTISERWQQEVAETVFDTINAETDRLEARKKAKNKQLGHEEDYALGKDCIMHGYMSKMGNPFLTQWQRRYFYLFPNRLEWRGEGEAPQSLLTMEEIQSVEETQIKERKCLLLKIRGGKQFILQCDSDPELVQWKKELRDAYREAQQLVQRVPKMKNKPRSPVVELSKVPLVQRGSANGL

[10] = biological target: Beta-2 adrenergic receptor (Homo sapiens) (UniProt P07550); test: beta2AR agonists driving receptor internalization, pilot screen, cell-based, FAP fluorogen, flow cytometry, validation set (AID 504459;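 active = percent response above 42, roughly 3 SD of non-fluorescent test compounds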;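 note: agonist-driven loss of surface beta2AR via internalization measured by FAP dye flow cytometry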); conditions: Am2.2-beta2AR cells, FAP surface receptor flow cytometry; at 10 µM; stronger effect = higher value
Sequence of Beta-2 adrenergic receptor (Homo sapiens) (P07550 whole entry, looked up): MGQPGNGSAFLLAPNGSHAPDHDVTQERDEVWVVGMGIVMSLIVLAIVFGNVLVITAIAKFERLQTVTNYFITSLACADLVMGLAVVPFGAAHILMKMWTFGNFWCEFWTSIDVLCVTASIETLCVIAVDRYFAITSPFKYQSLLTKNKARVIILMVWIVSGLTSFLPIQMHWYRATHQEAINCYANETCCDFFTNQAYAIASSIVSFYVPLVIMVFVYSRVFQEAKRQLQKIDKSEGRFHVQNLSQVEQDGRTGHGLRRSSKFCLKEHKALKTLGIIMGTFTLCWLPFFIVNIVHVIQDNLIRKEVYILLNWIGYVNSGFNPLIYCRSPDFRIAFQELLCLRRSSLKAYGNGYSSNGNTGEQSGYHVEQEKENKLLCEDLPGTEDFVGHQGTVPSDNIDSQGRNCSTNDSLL

[11] = biological target: AP-2 complex subunit beta (Homo sapiens) (UniProt P63010); test: inhibitors of arrestin peptide binding to AP2, pilot screen, biochemical, validation set, GST-AP2 beads, flow cytometry (AID 504541;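 active = inhibition above 54%, about 3 SD of non-fluorescent compounds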;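 note: AP2 carries R879A mutation and is captured from E. coli lysate; bead-bound FITC arrestin peptide fluorescence measuring arrestin peptide binding to AP2; 0% = DMSO wells and 100% = excess unlabeled arrestin peptide control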); conditions: FITC arrestin peptide, at 10 µM, stronger effect = higher value, AP2 beta2 appendage fragment, R879A mutant
Sequence of AP-2 complex subunit beta (Homo sapiens) (P63010 whole entry, looked up, the tested form may be a part, one chain of several): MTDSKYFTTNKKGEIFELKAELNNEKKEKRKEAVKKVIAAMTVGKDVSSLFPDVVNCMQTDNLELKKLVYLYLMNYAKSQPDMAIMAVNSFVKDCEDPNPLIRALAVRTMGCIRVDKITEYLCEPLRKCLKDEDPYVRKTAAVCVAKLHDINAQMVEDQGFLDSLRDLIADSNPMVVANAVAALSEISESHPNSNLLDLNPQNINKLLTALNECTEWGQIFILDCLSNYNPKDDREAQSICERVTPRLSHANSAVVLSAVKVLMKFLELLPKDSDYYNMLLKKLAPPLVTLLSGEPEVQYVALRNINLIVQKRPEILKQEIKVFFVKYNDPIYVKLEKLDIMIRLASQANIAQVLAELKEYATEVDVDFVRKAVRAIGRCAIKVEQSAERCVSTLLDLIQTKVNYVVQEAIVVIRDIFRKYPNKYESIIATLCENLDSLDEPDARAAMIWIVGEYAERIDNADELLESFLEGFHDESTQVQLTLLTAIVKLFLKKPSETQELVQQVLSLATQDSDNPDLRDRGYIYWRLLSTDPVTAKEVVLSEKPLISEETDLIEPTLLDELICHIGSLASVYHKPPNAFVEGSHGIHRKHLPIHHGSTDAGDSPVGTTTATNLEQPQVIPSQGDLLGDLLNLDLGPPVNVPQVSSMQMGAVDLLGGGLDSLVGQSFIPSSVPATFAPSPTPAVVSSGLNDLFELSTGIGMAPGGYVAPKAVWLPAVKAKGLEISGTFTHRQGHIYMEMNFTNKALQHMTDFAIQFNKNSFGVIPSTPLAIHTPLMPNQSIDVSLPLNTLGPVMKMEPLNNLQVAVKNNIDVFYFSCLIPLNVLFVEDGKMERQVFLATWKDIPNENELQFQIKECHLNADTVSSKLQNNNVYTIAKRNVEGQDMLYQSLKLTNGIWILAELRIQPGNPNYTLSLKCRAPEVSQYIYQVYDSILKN

[12] = yeast V-ATPase proton transport modulators, S. cerevisiae, pHLuorin, HTS validation (AID 504600; in the data active = response above about 15%;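 note: plate controls were DMSO for no effect and reference compound for full effect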); conditions: S. cerevisiae pHLuorin cytosolic pH, at 10 µM, stronger effect = higher value
[13] = system: anti-desmoglein-3 scFv antibody binding to human DSG3; test: inhibitors of anti-DSG3 scFv binding to DSG3, pilot screen, biochemical, validation compound set, bead-based, flow cytometry (AID 588368;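 active = binding below the plate cutoff, the plate median minus 3 SD, with a reading above zero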;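 note: signal is the median channel fluorescence of bead-bound GFP antibody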); conditions: Protein G beads, DSG3-Fc, scFv-GFP binding, at 10 µM, stronger effect = lower value
[14] = inhibitors of fungal efflux pumps CDR1, CDR2, MDR1, pilot screen, validation compound set, multiplex, phenotypic (AID 588506;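 active = efflux inhibition above 0.42, the validation set average plus 4 SD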;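 note: Nile Red retained in cells so higher fluorescence means more efflux inhibition; 0 = negative control wells and 1 = enniatin B 25 µM full block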); conditions: S. cerevisiae pump-expressing triplex, Nile Red efflux flow cytometry; at 10 µM; stronger effect = higher value; the pumps come from Candida albicans
[15] = biological target: ATP-binding cassette sub-family B member 6 (Homo sapiens) (UniProt Q9NP58); test: ABCB6 transporter inhibitors, pilot screen, K562-ABCB6 cells, flow cytometry, validation set (AID 588550;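 active = inhibition above the screen-wide mean plus 3 SD, about 51%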;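 note: 0% = DMSO wells and 100% = benzethonium chloride 70 µM positive control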); conditions: K562-ABCB6 porphyrin accumulation, 1 h, at 10 µM, stronger effect = higher value
Sequence of ATP-binding cassette sub-family B member 6 (Homo sapiens) (Q9NP58 whole entry, looked up): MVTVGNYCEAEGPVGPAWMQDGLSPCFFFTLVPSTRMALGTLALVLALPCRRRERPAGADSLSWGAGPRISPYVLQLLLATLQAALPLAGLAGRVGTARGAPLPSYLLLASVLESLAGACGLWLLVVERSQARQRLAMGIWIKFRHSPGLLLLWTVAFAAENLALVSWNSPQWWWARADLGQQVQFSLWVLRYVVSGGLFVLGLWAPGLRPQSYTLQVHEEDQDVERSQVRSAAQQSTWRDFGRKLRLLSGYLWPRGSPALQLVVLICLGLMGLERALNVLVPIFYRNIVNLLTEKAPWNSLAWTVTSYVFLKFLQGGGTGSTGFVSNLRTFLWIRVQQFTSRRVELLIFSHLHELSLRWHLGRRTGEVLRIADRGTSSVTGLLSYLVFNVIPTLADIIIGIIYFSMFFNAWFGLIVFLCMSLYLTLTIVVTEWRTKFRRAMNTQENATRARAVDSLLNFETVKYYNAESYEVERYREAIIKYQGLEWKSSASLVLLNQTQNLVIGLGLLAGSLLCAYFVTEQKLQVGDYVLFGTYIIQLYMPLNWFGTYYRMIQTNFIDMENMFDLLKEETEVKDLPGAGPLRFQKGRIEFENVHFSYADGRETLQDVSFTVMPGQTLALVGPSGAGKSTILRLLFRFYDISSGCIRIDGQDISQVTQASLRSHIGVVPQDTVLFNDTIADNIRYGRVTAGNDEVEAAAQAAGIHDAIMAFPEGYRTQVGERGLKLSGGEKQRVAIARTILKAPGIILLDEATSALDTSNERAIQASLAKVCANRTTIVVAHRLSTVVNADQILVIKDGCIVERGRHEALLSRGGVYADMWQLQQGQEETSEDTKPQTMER

[16] = promoters of myeloid differentiation in arrested cells, primary screen, cell-based, GFP/MAC1 double positive, flow cytometry, validation set (AID 588685;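 active = differentiation response of at least 50%, scaled between solvent and reference control, from cells with both markers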;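 note: compound exposure lasts four days before antibody staining and flow analysis; 0% = DMSO wells and 100% = 5 µM fulvestrant positive control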); conditions: ER-HoxA9 marrow cells, stronger effect = higher value, normalized: vehicle 0, fulvestrant 100

| Compound | percent of DMSO control GFP [1] | GFP response vs DMSO [2] | percent response of DMSO control [3] | GFP response vs DMSO [4] | GFP response, % of DMSO [5] | double positive events [6] | vesicle binding response [6] | inhibition [7] | superoxide response (% of plate) [8] | aptamer binding inhibition [9] | response [10] | inhibition [11] | response [12] | binding (% of control) [13] | efflux inhibition (fraction of control) [14] | inhibition [15] | differentiation response [16] |
| --- | --- | --- | --- | --- | --- | --- | --- | --- | --- | --- | --- | --- | --- | --- | --- | --- | --- |
| CCc1cc(-c2[nH]ncc2-c2ccc3c(c2)OCO3)c(O)cc1O | 99.8% (inactive) | 102% (inactive) | 105% (inactive) | 95.1% (inactive) | 99.5% (inactive) | 58.3% | 13.8% (inactive) | 9.71% (inactive) | 92.1% (inactive) | 3% (inactive) | 4.41% (inactive) | -19.7% (inactive) | 0.5% (inactive) | 107% (inactive) | -0.34 (inactive) | 4% (inactive) | -3.4% (inactive) |
| Cc1coc2cc3oc(=O)c(CCC(=O)O)c(C)c3cc12 | 95.4% (inactive) | 101% (inactive) | 92% (inactive) | 147% (inactive) | 86.8% (inactive) | 58.9% | 223% (inactive) | -11.3% (inactive) | 109% (inactive) | 1% (inactive) | -0.85% (inactive) | 20.5% (inactive) | -3.3% (inactive) | 106% (inactive) | -0.17 (inactive) | 6% (inactive) | -2.4% (inactive) |
| O=C(Oc1ccc2c3c(c(=O)oc2c1)CCCC3)c1ccco1 | 101% (inactive) | 101% (inactive) | 96% (inactive) | 102% (inactive) | 85% (inactive) | 62.5% | 126% (inactive) | -6.04% (inactive) | 99.3% (inactive) | 5% (inactive) | 5.57% (inactive) | 11.5% (inactive) | 0.75% (inactive) | 96.5% (inactive) | 0.62 (active) | 6% (inactive) | -5.68% (inactive) |
| Cc1ccc2c(c1)C(C)(C)[C@]1(C)NC(=O)CCN21 | 94.2% (inactive) | 109% (inactive) | 92% (inactive) | 115% (inactive) | 105% (inactive) | 65.2% | 212% (inactive) | -25% (inactive) | 99.4% (inactive) | 7% (inactive) | 29.6% (inactive) | -1% (inactive) | -1.48% (inactive) | 98% (inactive) | -0.28 (inactive) | 9% (inactive) | 2.4% (inactive) |
| CCOC(=O)C1=C[C@]2(CC)CCCN3CCc4c(n1c1ccccc41)[C@@H]32 | 98.4% (inactive) | 107% (inactive) | 96.6% (inactive) | 104% (inactive) | 96.5% (inactive) | 56.4% | 43.9% (inactive) | -4.6% (inactive) | 92.5% (inactive) | -1% (inactive) | -5% (inactive) | -10.5% (inactive) | 4.61% (inactive) | 97.2% (inactive) | -0.23 (inactive) | 8% (inactive) | -3.67% (inactive) |
| CSCC[C@H](NC(=O)Nc1ccc(C)cc1C)C(=O)O | 99.3% (inactive) | 103% (inactive) | 99.6% (inactive) | 95.7% (inactive) | 96.5% (inactive) | 56.7% | 178% (inactive) | 3.67% (inactive) | 101% (inactive) | 6% (inactive) | 3.91% (inactive) | 6.83% (inactive) | -0.26% (inactive) | 94.5% (inactive) | -0.17 (inactive) | 7% (inactive) | -7.2% (inactive) |
| COc1ccc(-n2cc(CNCc3cccnc3)c(-c3cccc(F)c3)n2)cc1 | 105% (inactive) | 97.2% (inactive) | 115% (inactive) | 110% (inactive) | 99.1% (inactive) | 64.8% | 314% (inactive) | -4.6% (inactive) | 89.3% (inactive) | 0% (inactive) | -13.2% (inactive) | -5.67% (inactive) | -0.1% (inactive) | 104% (inactive) | -0.26 (inactive) | 20% (inactive) | 4.15% (inactive) |
